Source: PubChem
Shiga toxin inh: inhibitors of Shiga toxin in Vero cells | inhibition, % at 38.7 µM | Vero cells, Shiga toxin protein synthesis inhibition reporter | 290,000 tested, 9.2% active; in the data active means inhibition mostly above about 28%, no sharp cut-off; inactive means mostly below about 43%; further: 0% is about no effect
Cycloheximide cs: counter-screen for Shiga toxin inhibitors: cycloheximide protein synthesis inhibition; cell reporter, cycloheximide protein synthesis inhibition counterscreen; max response, %; 300,000 tested, 12% active; AID 2314; in the data active means max response mostly above about 13%, no sharp cut-off; inactive means mostly below about 14%; further: read at 38.3 µM for the half of the compounds with a filed dose; 0% is about no effect
VACV mCherry inh: inhibitors of vaccinia virus infection (mCherry reporter signal). AID 720579. 310,000 tested, 0.63% active. Potency, µM (highest dose often 36.5 µM), for inactives: at the highest dose activity change, negative = inhibition, hits mostly inhibitors. Vaccinia virus mCherry reporter infection, fluorescence; calls by dose curve; tested in A549 cells; further: potency means the concentration at half of the fitted maximal effect; on the % scale 0 is the no-effect control and ±100 the full control effect; nearly all actives have a fitted effect of over 35% in size
MARV entry inh: blocks Marburg virus binding to or entry into cells; 300,000 tested, 1.8% active; Potency, µM (doses to about 37.8 µM), for the others: at the top dose activity change, negative = inhibition, most hits filed as inhibitors; AID 540276; Marburg virus pseudotyped entry inhibition, cell reporter; calls by dose curve; tested in HEK293 cells; further: potency means the concentration at half of the fitted maximal effect; on the % scale 0 is the no-effect control and ±100 the full control effect
VACV Venus inh: vaccinia inhibition (Venus reporter); 330,000 tested, 0.46% active; AID 720580; Potency, µM (highest dose often 36.5 µM), for the others: at the highest dose activity change, negative = inhibition, actives largely listed as inhibitors; Vaccinia virus Venus reporter expression, fluorescence; calls by dose curve; tested in A549 cells; further: potency means the concentration at half of the fitted maximal effect; on the % scale 0 is the no-effect control and ±100 the full control effect; nearly all actives have a fitted effect of over 30% in size
LASV entry inh: inhibitors of Lassa virus binding or cell entry | Lassa virus pseudotype entry inhibition, cell reporter | Potency, µM (top dose mostly 37.9 µM), for the others: at the top dose activity change, negative = inhibition, usual class: inhibitors | 300,000 tested, 1.2% active; calls by dose curve; tested in HEK293 cells; further: potency means the concentration at half of the fitted maximal effect; on the % scale 0 is the no-effect control and ±100 the full control effect; nearly all actives have a fitted effect of over 50% in size
Active calls of the source: *; i = inactive; ? = inconclusive; / = not tested or not shown; ! = not confirmed by another sample; [ ] = dose if it differs, or a comment. This is one part of a sample in which hits are shown more often than they occur.

SMILES	Shiga toxin inh	Cycloheximide cs	VACV mCherry inh	MARV entry inh	VACV Venus inh	LASV entry inh
CC(C)OC(=O)c1ccc(OC(=O)c2cccnc2)cc1	13.2	11.6*	i	0.2%	-10.5%	4.6%
COc1ccccc1C(=O)Nc1ccc(C(=O)N2CCCC2)cc1	32.8	15.6	-4.5%	-12.0%	-8.5%	6.1%
O=C(N=NC(=O)c1ccc2c(O)n(CC3CCCO3)c(O)c2c1)c1cccnc1 (stereo unspecified)	-15.6	-2.3	/	/	/	/
O=C(Nc1ccc(N2CCCC2)cc1)c1ccccc1F	43.5*	42.6*	i	?	-1.4%	-26.1%
O=Nc1c(-c2ccccc2)cc2ccccn12	130.0*	48.2*	/	/	/	/
Cc1ccc(CN2CCC(CNC(=O)c3cnn(-c4ccccc4)c3C3CCN(C(=O)OC(C)(C)C)CC3)CC2)cc1	/	/	-21.2%	/	-20.9%	19.8%[46.1 µM]
CCCCC(=O)Nc1ccc(OCc2cc(=O)n3c(C)csc3n2)cc1	/	/	-8.7%	0.4%[46.1 µM]	-5.5%	-7.3%[46.1 µM]
COc1ccc(N2CCN(C(c3cc4cc(C)ccc4[nH]c3=O)c3nnnn3Cc3ccccc3)CC2)cc1 (stereo unspecified)	-3.8	-0.6	/	?	/	?
O=C(NCc1ccccn1)Nc1ccc(Cl)cc1Cl	66.2*	36.7*	/	/	/	/
COc1ccccc1CNc1cc(C)nc2nc(-c3ccc(C)cc3)nn12	/	/	-22.0%	/	32.3%	-22.1%[46.1 µM]
Cc1ccc(CS(=O)(=O)c2ncc(Cl)c(C(=O)Nc3nc4ccc(F)cc4s3)n2)cc1	/	/	?	-8.4%[46.1 µM]	?	?
c1ccc(Nc2cccc(Nc3ccccc3)c2)cc1	78.1*	44.2*	?	?	-24.0%	?
Cc1ccc(C(=O)N2CCN(c3ccccc3)CC2)cc1C	42.6*	27.3*	?	-0.8%	-14.7%	-2.6%
O=[N+]([O-])c1ccc(/C=N/NC(=S)Nc2ccccc2)o1	48.3*	23.4*	-12.2%	23.8%	0.2%	14.3%
Oc1ccc(O)cc1	/	/	-12.2%	7.94µM*!	4.1%	?
COc1cccc(COc2ccc3ccc(=O)oc3c2)c1	65.4*	35.1*	-9.9%	18.4%[46.1 µM]	-22.0%	-3.7%[46.1 µM]
Cc1cc[n+](CCC2CCCCC2)c2ccccc12	/	/	?	/	-37.5%	/
O=C(O)COc1cc(Cl)c(Cl)cc1Cl	/	/	i	/	0.0%	/
CCN(CC)c1ccc(NC(=O)CCN2C(=O)c3ccccc3S2(=O)=O)c(C)c1	/	/	i	13.5%[46.1 µM]	5.2%	-1.3%
Cn1ccc(C(=O)N/N=C/c2ccncc2)n1	27.9*	32.3*	-10.3%	-20.9%[46.1 µM]	-23.9%	?
C/C(=N\NC(=O)c1ccccc1F)c1cccc(NC(=O)c2ccc(C)cc2)c1	58.3*	33.7*	-21.6%	-5.6%	?	?
Cc1nnc(NC(=O)CSc2nccn2-c2ccc(F)cc2)s1	58.6*	44.0*	-10.6%	3.1%[46.1 µM]	-10.7%	/
COC(=O)c1sc(NC(=O)c2cc3c(s2)CCCC3)nc1C	26.4*	33.7*	/	11.0%	/	-22.0%
CC(=O)c1sc(NC(=O)c2ccc3c(c2)OCO3)nc1C	81.6*	42.7*	-16.9%	?	-3.1%	?
Cc1cc(C)cc(C(=O)NC(=S)Nc2ccc3c(c2)OCCO3)c1	73.7*	31.5*	-13.5%	?	-6.9%	-25.6%
SMILES	Shiga toxin inh	Cycloheximide cs	VACV mCherry inh	MARV entry inh	VACV Venus inh	LASV entry inh
COc1ccc(C(=O)c2coc3ccc(OC(C)=O)cc23)cc1	72.2*	26.5*	-14.4%	?	-19.5%	?
COc1ccc2[nH]c(C(=O)N/N=C/c3ccccc3OC)cc2c1	26.9	10.7	/	/	/	/
O=C(O)CSc1nc2ccccc2c(=O)[nH]1	-2.7	-4.2	-15.0%	10.5%	-17.2%	-18.0%
Cn1c2ccccc2c2nnc(SCCOc3ccccc3)nc21	/	/	-8.9%	/	-9.0%	/
Cc1cccc(C)c1NC(=S)N/N=C1\CC2CC=CC12 (stereo unspecified)	20.5	-1.1	-4.8%	-18.4%[46.1 µM]	2.5%	8.0%
Cc1ccc(S(=O)(=O)c2nc(S(C)(=O)=O)sc2N(C)C)cc1	-18.4	-5.3	-15.9%[1.46 µM]	8.6%	11.2µM*	-29.4%
O=C(Nc1ccccc1F)Nc1ccccc1Br	68*	25*	/	/	/	/
